Measurements as given in PubChem BioAssay (NCI).
The panel holds about 79,000 compounds, 15% with a hit somewhere; the sample as a whole holds those more often. Active and inactive are the calls of the source. Rule as the data show it: active = growth inhibition above about 70%; inactive = the rest.

Test: NCI Yeast Anticancer Drug Screen. Data for the rad50 strain (AID 155);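 also: 0% = growth of vehicle-only cultures of the same strain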
Details: S. cerevisiae rad50 strain growth inhibition; at 1.2 µM; stronger effect = higher value
Method in brief: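 A DNA repair-deficient yeast mutant serves as the test organism; compound-induced growth inhibition is calculated against vehicle-treated cells.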
For COc1ccc(/C=C2\CCc3ccccc3C2=O)cc1OC, the growth inhibition was 3% (inactive).
For CC(=O)CC[N+](C)(C)C, the growth inhibition was -14% (inactive).
For O=C(O)[C@H]1[C@@H](C2CCCCC2)O[C@@H](C2CCCCC2)O[C@H]1C(F)(F)F, the growth inhibition was -4% (inactive).
For CN(NC(=O)/C(=C/C=C/c1ccccc1)NC(=O)c1ccccc1)C1=C(Cl)C(=O)[N+](c2ccccc2)=CC1, the growth inhibition was -4% (inactive).
In the case of CCCCOc1ccc(Nc2c3ccccc3nc3ccccc23)cc1, the growth inhibition is reported as 41% (inactive).
With N#C/C(=C1C=C/C(=N\O)C(Cl)=C\1)c1ccccc1 the growth inhibition was 0% (inactive).
For COc1ccc(C(=O)OCCc2ccccc2)cc1, the growth inhibition was 6% (inactive).
For Cc1c2ccncc2c(C)c2c1oc1ccccc12, the growth inhibition was 53% (inactive).
In the case of CCCC#CCOC(=O)c1cc([N+](=O)[O-])cc([N+](=O)[O-])c1, the growth inhibition is reported as 2% (inactive).
In the case of Nc1nc(Nc2ccccc2)nc(Nc2ccccc2)n1, the growth inhibition is reported as -6% (inactive).
For COc1ccc(/C=C2\S/C(=N/Nc3nc(-c4ccccc4)cs3)NC2=O)cc1OC, the growth inhibition was 59% (inactive).
For CC(O)CN1C(=O)c2cccc3cc([N+](=O)[O-])cc(c23)C1=O (centres undefined), the growth inhibition was -2% (inactive).
For Cn1c(COc2ccc(/C=N/NC(=O)CCC(=O)N/N=C/c3ccc(OCc4c[n+]5ccccc5n4C)cc3)cc2)c[n+]2ccccc12, the growth inhibition was 1% (inactive).
With COC1=C(N=[N+]=[N-])C(=O)c2ncccc2C1=O the growth inhibition was 56% (inactive).
For CCN(CC)c1ccc(N=Nc2cc(S(=O)(=O)O)ccc2O)c(O)c1, the growth inhibition was -11% (inactive).
In the case of O=C1C(C(O)(C(F)(F)F)C(F)(F)F)CCC1C(O)(C(F)(F)F)C(F)(F)F (centres undefined), the growth inhibition is reported as -4% (inactive).
With CN(C)CCNC(=O)c1cccc2nc3c(ccc4ccccc43)nc12 the growth inhibition was 3% (inactive).
For O=S(=O)(CCC[C@H]1[C@@H](CCOCc2ccccc2)C2CCCN1O2)c1ccccc1 (some centres undefined), the growth inhibition was -3% (inactive).
With CCC(C)/C(C)=N/NC(N)=O (centres undefined) the growth inhibition was 2% (inactive).
For Nc1c([N+](=O)[O-])cc2c3c(cccc13)CC2, the growth inhibition was 28% (inactive).
For CC1=Cc2ccc(C)cc2C(=O)C1=O, the growth inhibition was 3% (inactive).
For C=Cc1c(C)c(O)cc2c1-c1ccc(O)c(C)c1CC2, the growth inhibition was -20% (inactive).
For NCC(O)CSCc1ccc(Cl)cc1 (centres undefined), the growth inhibition was -2% (inactive).
In the case of C[n+]1c(-c2ccc(NC(=O)c3ccc(C(=O)Nc4ccc(-c5cn6ccccc6[n+]5C)cc4)cc3)cc2)cn2ccccc21, the growth inhibition is reported as 3% (inactive).
With CNC(=O)OCc1c(COC(=O)NC)c(C)n(-c2ccc(Cl)c(Cl)c2)c1C the growth inhibition was -37% (inactive).
With [O-]c1c2cc(-[n+]3c(-c4ccccc4)cc(-c4ccccc4)cc3-c3ccccc3)cc1COCCOCCOCCOCCOC2 the growth inhibition was 1% (inactive).
With C[Si](C)(C)Cc1ccccc1C(=O)O the growth inhibition was 4% (inactive).

Same assay, conditions: S. cerevisiae rad50 strain growth inhibition; at 3.7 µM; stronger effect = higher value
For COc1ccc(/C=C2\CCc3ccccc3C2=O)cc1OC, the growth inhibition was -2% (inactive).
In the case of CC(=O)CC[N+](C)(C)C, the growth inhibition is reported as -9% (inactive).
For O=C(O)[C@H]1[C@@H](C2CCCCC2)O[C@@H](C2CCCCC2)O[C@H]1C(F)(F)F, the growth inhibition was -5% (inactive).
With CN(NC(=O)/C(=C/C=C/c1ccccc1)NC(=O)c1ccccc1)C1=C(Cl)C(=O)[N+](c2ccccc2)=CC1 the growth inhibition was -1% (inactive).
With CCCCOc1ccc(Nc2c3ccccc3nc3ccccc23)cc1 the growth inhibition was 79% (active).
For N#C/C(=C1C=C/C(=N\O)C(Cl)=C\1)c1ccccc1, the growth inhibition was 3% (inactive).
With COc1ccc(C(=O)OCCc2ccccc2)cc1 the growth inhibition was 3% (inactive).
In the case of Cc1c2ccncc2c(C)c2c1oc1ccccc12, the growth inhibition is reported as 87% (active).
For CCCC#CCOC(=O)c1cc([N+](=O)[O-])cc([N+](=O)[O-])c1, the growth inhibition was 67% (inactive).
With Nc1nc(Nc2ccccc2)nc(Nc2ccccc2)n1 the growth inhibition was -10% (inactive).
With COc1ccc(/C=C2\S/C(=N/Nc3nc(-c4ccccc4)cs3)NC2=O)cc1OC the growth inhibition was 87% (active).
In the case of CC(O)CN1C(=O)c2cccc3cc([N+](=O)[O-])cc(c23)C1=O (centres undefined), the growth inhibition is reported as 27% (inactive).
With Cn1c(COc2ccc(/C=N/NC(=O)CCC(=O)N/N=C/c3ccc(OCc4c[n+]5ccccc5n4C)cc3)cc2)c[n+]2ccccc12 the growth inhibition was 2% (inactive).
With COC1=C(N=[N+]=[N-])C(=O)c2ncccc2C1=O the growth inhibition was 84% (active).
For CCN(CC)c1ccc(N=Nc2cc(S(=O)(=O)O)ccc2O)c(O)c1, the growth inhibition was -19% (inactive).
With O=C1C(C(O)(C(F)(F)F)C(F)(F)F)CCC1C(O)(C(F)(F)F)C(F)(F)F (centres undefined) the growth inhibition was -14% (inactive).
For CN(C)CCNC(=O)c1cccc2nc3c(ccc4ccccc43)nc12, the growth inhibition was 26% (inactive).
In the case of O=S(=O)(CCC[C@H]1[C@@H](CCOCc2ccccc2)C2CCCN1O2)c1ccccc1 (some centres undefined), the growth inhibition is reported as -13% (inactive).
With CCC(C)/C(C)=N/NC(N)=O (centres undefined) the growth inhibition was 0% (inactive).
In the case of Nc1c([N+](=O)[O-])cc2c3c(cccc13)CC2, the growth inhibition is reported as 67% (inactive).
For CC1=Cc2ccc(C)cc2C(=O)C1=O, the growth inhibition was 6% (inactive).
In the case of C=Cc1c(C)c(O)cc2c1-c1ccc(O)c(C)c1CC2, the growth inhibition is reported as -3% (inactive).
For NCC(O)CSCc1ccc(Cl)cc1 (centres undefined), the growth inhibition was 2% (inactive).
With C[n+]1c(-c2ccc(NC(=O)c3ccc(C(=O)Nc4ccc(-c5cn6ccccc6[n+]5C)cc4)cc3)cc2)cn2ccccc21 the growth inhibition was 4% (inactive).
In the case of CNC(=O)OCc1c(COC(=O)NC)c(C)n(-c2ccc(Cl)c(Cl)c2)c1C, the growth inhibition is reported as -34% (inactive).
In the case of [O-]c1c2cc(-[n+]3c(-c4ccccc4)cc(-c4ccccc4)cc3-c3ccccc3)cc1COCCOCCOCCOCCOC2, the growth inhibition is reported as -2% (inactive).
In the case of C[Si](C)(C)Cc1ccccc1C(=O)O, the growth inhibition is reported as 9% (inactive).
